Data as given in PubChem BioAssay (Tox21).
Records with an inconclusive call do not appear. Entries that show only a call come without a potency. Calls of active or inactive are those of the source. The call rests on the fitted dose curve; in most records, active means well fitted curve in the direction sought with a large enough effect in the repeat runs; inconclusive means weak or mixed curves; inactive means no such curve, though single readings can be large; an effect the other way counts as inactive or inconclusive.

assay: qHTS assay to identify small molecule antagonists of the thyroid receptor (TR) signaling pathway - cell viability counter screen (AID 743064); conditions: GH3.TRE-Luc viability, CellTiter-Fluor, 24 h; series mostly up to 70.3 µM; further: nearly all actives have a fitted effect of over 50% in size
Method in brief: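 Fluorescence from CellTiter-Fluor, added after 23.5 h exposure at 37 °C, reported viability of GH3.TRE-Luc cells co-treated with compound and 1 nM T3. Measured in the same wells as the luciferase TR readout.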
Potency means the concentration at half of the fitted maximal effect.

Question: Which Potency does the source give for `CC1=CC(C)C(C=O)C(C)C1` (stereo unspecified) here?
Answer: The Potency was “inactive”.

Question: For `Cc1cc(C)c(NC(=O)CN(CC(=O)O)CC(=O)O)c(C)c1Br`, which Potency is on record?
Answer: The Potency was “inactive”.

Question: For `OC/C=C/c1ccccc1`, which Potency is on record?
Answer: The Potency was “inactive”.

Question: For `C#CC(O)C(CC)CCCC` (stereo unspecified), which Potency is on record?
Answer: The Potency was “inactive”.

Question: For `C=C(C)C(=O)OCCCCCCCCCCCCCCCCCC`, which Potency is on record?
Answer: Its Potency is “inactive”.

Question: For `C=CCOc1nc(OCC=C)nc(OCC=C)n1`, which Potency is on record?
Answer: Its Potency is “inactive”.

Question: Which Potency does the source give for `CCCCCN(CCCCC)C(=O)C(CCC(=O)O)NC(=O)c1ccc(Cl)c(Cl)c1` (stereo unspecified) here?
Answer: The Potency was “inactive”.

Question: Which Potency does the source give for `OCCCCCCO` here?
Answer: Its Potency is “inactive”.

Question: With `NS(=O)(=O)c1cc2c(cc1C(F)(F)F)NC(Cc1ccccc1)NS2(=O)=O` (stereo unspecified) as the compound, how does the Potency read?
Answer: Its Potency is “inactive”.

Question: For `CCO[Si](CCCN=C=O)(OCC)OCC`, which Potency is on record?
Answer: Its Potency is “inactive”.

Question: For `CC(C=O)Cc1ccc(C(C)C)cc1` (stereo unspecified), which Potency is on record?
Answer: Its Potency is “inactive”.

Question: Which Potency does the source give for `CC1=CC(=O)CCC1` here?
Answer: The Potency was “inactive”.

Question: Which Potency does the source give for `O=C(O)/C=C/c1ccc(/C=C/C(=O)O)cc1` here?
Answer: Its Potency is “inactive”.

Question: With `CCCOCC(C)OCC(C)O` (stereo unspecified) as the compound, how does the Potency read?
Answer: Its Potency is “inactive”.

Question: For `OC[C@H]1O[C@@H]2O[C@H]3[C@H](O)[C@@H](O)[C@@H](O[C@H]4[C@H](O)[C@@H](O)[C@@H](O[C@H]5[C@H](O)[C@@H](O)[C@@H](O[C@H]6[C@H](O)[C@@H](O)[C@@H](O[C@H]7[C@H](O)[C@@H](O)[C@@H](O[C@H]8[C@H](O)[C@@H](O)[C@@H](O[C@H]9[C@H](O)[C@@H](O)[C@@H](O[C@H]1[C@H](O)[C@H]2O)O[C@@H]9CO)O[C@@H]8CO)O[C@@H]7CO)O[C@@H]6CO)O[C@@H]5CO)O[C@@H]4CO)O[C@@H]3CO`, which Potency is on record?
Answer: Its Potency is “inactive”.

Question: With `OCc1ccccn1` as the compound, how does the Potency read?
Answer: The Potency was “inactive”.

Question: For `NC(=O)CCCCC1CCSS1` (stereo unspecified), which Potency is on record?
Answer: Its Potency is “inactive”.

Question: For `CSc1ccc(C=O)cc1`, which Potency is on record?
Answer: The Potency was “inactive”.

Question: For `CCCc1ccccc1O`, which Potency is on record?
Answer: Its Potency is “inactive”.

Question: For `CCCC(=O)O[C@]1(C(=O)CCl)[C@@H](C)C[C@H]2[C@@H]3CCC4=CC(=O)C=C[C@]4(C)[C@@]3(F)C(=O)C[C@@]21C`, which Potency is on record?
Answer: The Potency was “inactive”.

Question: Which Potency does the source give for `CCOC(=O)Cn1c(=O)sc2cccc(Cl)c21` here?
Answer: Its Potency is “inactive”.

Question: For `COC(=O)CCCC(=O)O`, which Potency is on record?
Answer: Its Potency is “inactive”.

Question: Which Potency does the source give for `C/C=C1\C(=O)C[C@H]2[C@@H]3CCC4=CC(=O)CC[C@]4(C)[C@H]3CC[C@]12C` here?
Answer: The Potency was “inactive”.

Question: Which activity change, negative = cytotoxic does the source give for `FC(F)(F)C(F)(F)C(F)(F)C(F)(F)C(F)(F)C(F)(F)C(F)(F)C(F)(F)C(F)(F)C(F)(F)F` here?
Answer: The activity change, negative = cytotoxic was 12.8% [at 8.44 µM] (inactive).

Question: For `C=CC(=O)OCCCCCC`, which Potency is on record?
Answer: Its Potency is “inactive”.

Question: For `COc1cc(CCC(C)=O)ccc1O`, which Potency is on record?
Answer: Its Potency is “inactive”.

Question: Which Potency does the source give for `CCn1cc(C(=O)O)c(=O)c2cc(F)c(N3CCN(C)CC3)cc21` here?
Answer: Its Potency is “inactive”.

Question: With `O=S(=O)(O)c1ccccc1O` as the compound, how does the Potency read?
Answer: The Potency was “inactive”.

Question: Which Potency does the source give for `C#CC(O)CCCCC` (stereo unspecified) here?
Answer: The Potency was “inactive”.

Question: For `Cc1c(C)n(CCN(C)C)c2ccc(C(=O)OCCN(C)C)cc12`, which Potency is on record?
Answer: The Potency was 26.6 µM (active).

Question: For `C=CC(=O)N1CCOCC1`, which Potency is on record?
Answer: The Potency was “inactive”.

Question: For `OCC(O)[C@@H](O)[C@H](O)[C@H](O)CO[C@H]1O[C@H](CO)[C@@H](O)[C@H](O)[C@H]1O` (stereo partly specified), which Potency is on record?
Answer: The Potency was “inactive”.

Question: Which Potency does the source give for `CCCCCCCCC=O` here?
Answer: The Potency was “inactive”.

Question: Which Potency does the source give for `CC(CCO)CCCC(C)(C)O` (stereo unspecified) here?
Answer: Its Potency is “inactive”.

Question: Which Potency does the source give for `C[C@H]1O[C@@H](n2cc(F)c(=O)[nH]c2=O)[C@H](O)[C@@H]1O` here?
Answer: Its Potency is “inactive”.

Question: With `CCCCCCCCCCC1CO1` (stereo unspecified) as the compound, how does the Potency read?
Answer: The Potency was “inactive”.

Question: For `N[C@@H](CS)C(=O)O`, which Potency is on record?
Answer: The Potency was “inactive”.

Question: Which Potency does the source give for `C=C(C)C(=O)NCCC[N+](C)(C)C` here?
Answer: Its Potency is “inactive”.

assay: qHTS assay to identify small molecule antagonists of the thyroid receptor (TR) signaling pathway (AID 743065); conditions: GH3.TRE-Luc, T3-stimulated luciferase inhibition, 23.5 h; series mostly up to 70.3 µM; further: nearly all actives have a fitted effect of over 55% in size
Method in brief: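 GH3.TRE-Luc rat pituitary cells carrying two TR response elements driving luciferase were plated for 4 h, given compound plus 1 nM T3 (final), and incubated 23.5 h at 37 C. ONE-Glo luminescence measured reporter inhibition; CellTiter-Fluor fluorescence tracked cytotoxicity.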

Question: With `CC1=CC(C)C(C=O)C(C)C1` (stereo unspecified) as the compound, how does the Potency read?
Answer: The Potency was “inactive”.

Question: Which Potency does the source give for `Cc1cc(C)c(NC(=O)CN(CC(=O)O)CC(=O)O)c(C)c1Br` here?
Answer: The Potency was “inactive”.

Question: For `OC/C=C/c1ccccc1`, which Potency is on record?
Answer: The Potency was “inactive”.

Question: With `C#CC(O)C(CC)CCCC` (stereo unspecified) as the compound, how does the Potency read?
Answer: The Potency was “inactive”.

Question: Which Potency does the source give for `C=C(C)C(=O)OCCCCCCCCCCCCCCCCCC` here?
Answer: Its Potency is “inactive”.

Question: With `C=CCOc1nc(OCC=C)nc(OCC=C)n1` as the compound, how does the Potency read?
Answer: Its Potency is “inactive”.

Question: For `CCCCCN(CCCCC)C(=O)C(CCC(=O)O)NC(=O)c1ccc(Cl)c(Cl)c1` (stereo unspecified), which Potency is on record?
Answer: The Potency was “inactive”.

Question: With `OCCCCCCO` as the compound, how does the Potency read?
Answer: The Potency was “inactive”.

Question: Which Potency does the source give for `NS(=O)(=O)c1cc2c(cc1C(F)(F)F)NC(Cc1ccccc1)NS2(=O)=O` (stereo unspecified) here?
Answer: The Potency was “inactive”.

Question: Which Potency does the source give for `CCO[Si](CCCN=C=O)(OCC)OCC` here?
Answer: The Potency was “inactive”.

Question: Which Potency does the source give for `CC(C=O)Cc1ccc(C(C)C)cc1` (stereo unspecified) here?
Answer: The Potency was “inactive”.

Question: Which Potency does the source give for `CC1=CC(=O)CCC1` here?
Answer: Its Potency is “inactive”.

Question: Which Potency does the source give for `O=C(O)/C=C/c1ccc(/C=C/C(=O)O)cc1` here?
Answer: Its Potency is “inactive”.

Question: Which Potency does the source give for `CCCOCC(C)OCC(C)O` (stereo unspecified) here?
Answer: The Potency was “inactive”.

Question: Which Potency does the source give for `OC[C@H]1O[C@@H]2O[C@H]3[C@H](O)[C@@H](O)[C@@H](O[C@H]4[C@H](O)[C@@H](O)[C@@H](O[C@H]5[C@H](O)[C@@H](O)[C@@H](O[C@H]6[C@H](O)[C@@H](O)[C@@H](O[C@H]7[C@H](O)[C@@H](O)[C@@H](O[C@H]8[C@H](O)[C@@H](O)[C@@H](O[C@H]9[C@H](O)[C@@H](O)[C@@H](O[C@H]1[C@H](O)[C@H]2O)O[C@@H]9CO)O[C@@H]8CO)O[C@@H]7CO)O[C@@H]6CO)O[C@@H]5CO)O[C@@H]4CO)O[C@@H]3CO` here?
Answer: The Potency was “inactive”.

Question: For `OCc1ccccn1`, which Potency is on record?
Answer: Its Potency is “inactive”.

Question: Which Potency does the source give for `NC(=O)CCCCC1CCSS1` (stereo unspecified) here?
Answer: The Potency was “inactive”.

Question: With `CSc1ccc(C=O)cc1` as the compound, how does the Potency read?
Answer: The Potency was “inactive”.

Question: For `CCCc1ccccc1O`, which Potency is on record?
Answer: The Potency was “inactive”.

Question: For `CCCC(=O)O[C@]1(C(=O)CCl)[C@@H](C)C[C@H]2[C@@H]3CCC4=CC(=O)C=C[C@]4(C)[C@@]3(F)C(=O)C[C@@]21C`, which Potency is on record?
Answer: Its Potency is 11.9 µM (active).

Question: With `CCOC(=O)Cn1c(=O)sc2cccc(Cl)c21` as the compound, how does the Potency read?
Answer: The Potency was “inactive”.

Question: For `COC(=O)CCCC(=O)O`, which Potency is on record?
Answer: The Potency was “inactive”.

Question: With `C/C=C1\C(=O)C[C@H]2[C@@H]3CCC4=CC(=O)CC[C@]4(C)[C@H]3CC[C@]12C` as the compound, how does the Potency read?
Answer: The Potency was 30 µM (active).

Question: With `FC(F)(F)C(F)(F)C(F)(F)C(F)(F)C(F)(F)C(F)(F)C(F)(F)C(F)(F)C(F)(F)C(F)(F)F` as the compound, how does the activity, negative = inhibition read?
Answer: The activity, negative = inhibition was 5.14% [at 8.44 µM] (inactive).

Question: With `C=CC(=O)OCCCCCC` as the compound, how does the Potency read?
Answer: The Potency was “inactive”.

Question: For `COc1cc(CCC(C)=O)ccc1O`, which Potency is on record?
Answer: The Potency was “inactive”.

Question: With `CCn1cc(C(=O)O)c(=O)c2cc(F)c(N3CCN(C)CC3)cc21` as the compound, how does the Potency read?
Answer: The Potency was “inactive”.

Question: With `O=S(=O)(O)c1ccccc1O` as the compound, how does the Potency read?
Answer: Its Potency is “inactive”.

Question: Which Potency does the source give for `C#CC(O)CCCCC` (stereo unspecified) here?
Answer: The Potency was “inactive”.

Question: Which Potency does the source give for `Cc1c(C)n(CCN(C)C)c2ccc(C(=O)OCCN(C)C)cc12` here?
Answer: Its Potency is 21.1 µM (active).

Question: With `C=CC(=O)N1CCOCC1` as the compound, how does the Potency read?
Answer: Its Potency is “inactive”.

Question: Which Potency does the source give for `OCC(O)[C@@H](O)[C@H](O)[C@H](O)CO[C@H]1O[C@H](CO)[C@@H](O)[C@H](O)[C@H]1O` (stereo partly specified) here?
Answer: Its Potency is “inactive”.

Question: Which Potency does the source give for `CCCCCCCCC=O` here?
Answer: The Potency was “inactive”.

Question: For `CC(CCO)CCCC(C)(C)O` (stereo unspecified), which Potency is on record?
Answer: The Potency was “inactive”.

Question: For `C[C@H]1O[C@@H](n2cc(F)c(=O)[nH]c2=O)[C@H](O)[C@@H]1O`, which Potency is on record?
Answer: Its Potency is “inactive”.

Question: Which Potency does the source give for `CCCCCCCCCCC1CO1` (stereo unspecified) here?
Answer: Its Potency is “inactive”.

Question: Which Potency does the source give for `N[C@@H](CS)C(=O)O` here?
Answer: Its Potency is “inactive”.

Question: With `C=C(C)C(=O)NCCC[N+](C)(C)C` as the compound, how does the Potency read?
Answer: The Potency was “inactive”.
